Seven molecules from PubChem BioAssay (Tox21) can be followed below.

Assay [1] is described as follows: Nuclear factor erythroid 2-related factor 2/antioxidant responsive element (Nrf2/ARE) small molecule agonists: qHTS cell viability counter screen in human keratinocytes (AID 1919968; active = well fitted curve in the direction sought with a large enough effect in the repeat runs; an effect the other way counts as inactive or inconclusive; also: nearly all actives have a fitted effect of over 55% in size; also: potency is read from the fitted curve at half-maximal effect). The method, boiled down: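 Cytotoxicity was multiplexed with the Nrf2/ARE luciferase assay in the same wells. Stably transfected HaCaT keratinocytes were treated with test compounds for 23 h at 37 C. Cell viability was then measured by CellTiter-Fluor fluorescence.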
A general note: Quantitative high-throughput screening tests each substance at several concentrations.

Assay [2] in a line: Nuclear factor erythroid 2-related factor 2/antioxidant responsive element (Nrf2/ARE) small molecule agonists: luciferase reporter gene qHTS assay in human keratinocytes (AID 1919969). Also: nearly all actives have a fitted effect of over 35% in size. Also: potency is read from the fitted curve at half-maximal effect. On the technique in general: In a reporter assay the amount or activity of a reporter protein is the signal.
The target in assay [3] is Gonadotropin-releasing hormone receptor (Homo sapiens) (UniProt P30968). The assay is described as follows: Human gonadotropin-releasing hormone receptor (GnRHR) small molecule agonists, calcium flux assay in GnRHR-HEK293 cells (AID 1920063). Also: nearly all actives have a fitted effect of over 35% in size. The method, boiled down:
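Agonist activity was measured as intracellular calcium flux in HEK293 cells engineered to stably express human GnRHR. After dye loading for 1 hour at 37 C, compounds in DMSO were added and fluorescence was followed for 3 minutes.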
For orientation: A change in cytosolic calcium serves as a functional read-out for many receptors and channels.

Assay [4] deals with KiSS-1 receptor (Homo sapiens) (UniProt Q969F8). The assay is described as follows: Human kisspeptin (KISS1R) small molecule agonists, calcium flux assay in KISS1R-HEK293 cells (AID 1920064; active = well fitted curve in the direction sought with a large enough effect in the repeat runs; an effect the other way counts as inactive or inconclusive). The method, boiled down:
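Agonist activity is monitored as intracellular calcium rise in engineered HEK293 cells carrying human KISS1R. Cells are dye-loaded for 1 h at 37 C before compound addition, and fluorescence is recorded for 3 min.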

A short description of assay [5]: G protein-coupled receptor (GPCR) small molecule agonists, calcium flux assay: HEK293 wild type cell line counter screen (AID 1920065). A digest of the protocol: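 Seed cells, incubate 18 h (37 C, 5% CO2); add calcium dye, 1 h at 37 C; pin-transfer compounds, ATP control or DMSO; read fluorescence 480/540 nm each second for 3 min.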
A short description of assay [6]: p53 small molecule agonists, cell-based qHTS assay with human liver microsomes (AID 1963577).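 Also: p53 response element beta-lactamase reporter cells with liver microsomes plus NADPH.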 The method, boiled down: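 Metabolically competent format: test substances, human liver microsomes and NADPH (both 0.5 mg/mL final) incubated with p53RE-bla cells 16 h at 37 C. Beta-lactamase reporter signal then quantified by fluorescence.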
A short description of assay [7]: p53 small molecule agonists, cell-based qHTS assay with rat liver microsomes (AID 1963578). The method, boiled down:
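Each plate received p53RE-bla cells, then compound, then rat liver microsomes and NADPH (both 0.5 mg/mL final). Plates were held 16 h at 37 C, and beta-lactamase activity was detected with LiveBLAzer over 2 h.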

Assay [8] is described as follows: p53 small molecule agonists, cell-based qHTS assay with human liver microsomes: qHTS cell viability counter screen (AID 1963579). Also: nearly all actives have a fitted effect of over 45% in size. A digest of the protocol: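 Tox21 library compounds, delivered from DMSO stocks, were tested on p53RE-bla cells together with 0.5 mg/mL human liver microsomes and 0.5 mg/mL NADPH (final) over 16 h at 37 C; CellTiter-Glo luminescence served as the cytotoxicity measure.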

A short description of assay [9]: p53 small molecule agonists, cell-based qHTS assay with rat liver microsomes: qHTS cell viability counter screen (AID 1963580). Also: nearly all actives have a fitted effect of over 45% in size. A digest of the protocol:
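Cytotoxicity counter screen: intracellular ATP measured by CellTiter-Glo luminescence in the same wells as the beta-lactamase reporter read, on HCT-116 p53RE-bla cells exposed 16 h at 37 C to compounds with rat liver microsomes and NADPH, each 0.5 mg/mL final.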

Assay [10] can be described thus: p53 small molecule agonists, cell-based qHTS assay (AID 1963582; active = well fitted activation curve with a large enough effect in the signal ratio in the repeat runs, not every such curve was filed as active; the % refers to the signal ratio; also: potency is read from the fitted curve at half-maximal effect). The method, boiled down:
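Cells carrying a p53-responsive bla reporter are treated with test compounds for 16 h at 37 C; beta-lactamase activity is then detected with LiveBLAzer B/G FRET substrate after 2 h at room temperature.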

In assay [11] the target is 5-hydroxytryptamine receptor 2A (Homo sapiens) (UniProt P28223). Briefly: 5-hydroxytryptamine receptor 2A (HTR2A) small molecule agonists, cell-based qHTS assay (AID 1963587). Also: nearly all actives have a fitted effect of over 30% in size. Also: potency is read from the fitted curve at half-maximal effect. A digest of the protocol:
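CHO cells stably expressing human HTR2A, plated 18 h, loaded with calcium dye 1 h at 37 C. Agonist mode: compounds added and intracellular calcium fluorescence recorded kinetically for 2 min at 1 sec intervals.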

Assay [12] deals with Muscarinic acetylcholine receptor M1 (Homo sapiens) (UniProt P11229). Briefly: Cholinergic receptor muscarinic 1 (CHRM1) small molecule antagonists, cell-based qHTS assay (AID 1963588). Also: nearly all actives have a fitted effect of over 40% in size. The method, boiled down:
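Compounds were tested at 15 concentrations in three independent runs. Dye-loaded CHRM1-CHO cells were exposed 5 min at room temperature before stimulation by acetylcholine added at 50nM. Intracellular calcium was read kinetically on FDSS for 3 min.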

Assay [13] has the same target. Briefly: Cholinergic receptor muscarinic 1 (CHRM1) small molecule agonists, cell-based qHTS assay (AID 1963589). Also: nearly all actives have a fitted effect of over 35% in size. A digest of the protocol: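 Cells were plated and incubated 18 h at 37 C/5% CO2, loaded with calcium dye for 1 h at 37 C, then treated with compounds in DMSO. Fluorescence was recorded kinetically at 1 sec intervals.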
Assay [14] can be described thus: cAMP Responsive Elements (CRE) small molecule agonists, cell-based qHTS assay (AID 1963590). The method, boiled down: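 Cells carrying a CRE-driven beta-lactamase reporter (HEK 293T) are seeded, incubated overnight (18 h), and treated with test compounds for 3 h at 37 C; reporter activity is then detected with a FRET substrate after 2 h at room temperature.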
Assay [15] can be described thus: cAMP Responsive Elements (CRE) small molecule antagonists, cell-based qHTS assay (AID 1963591; active = well fitted inhibition curve with a large enough effect in the signal ratio in the repeat runs, not every such curve was filed as active; the % refers to the signal ratio). A digest of the protocol: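 Cells (CRE-bla HEK 293T, DMEM with 10% dialyzed FBS and 25 mM HEPES) are seeded and incubated 18 h. Compounds are added with NKH477 agonist at 0.25 uM final for 3 h, then FRET substrate for 2 h.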
The target in assay [16] is Beta-2 adrenergic receptor (Homo sapiens) (UniProt P07550). Briefly: Adrenergic beta2 receptor (ADRB2) small molecule antagonists, cell-based qHTS assay (AID 1963592). Also: series mostly up to about 92 µM; nearly all actives have a fitted effect of over 50% in size. The method, boiled down:
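Assay format: CHO-ADRB2 cells, 18-20hr seeding at 37C/5% CO2, then compound plus 1nM isoproterenol agonist mix for 0.5hr RT. Homogeneous time-resolved fluorescence cAMP detection after 1hr, expressed as 665/615 nm ratio.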

In assay [17] the target is D(2) dopamine receptor (Homo sapiens) (UniProt P14416). Briefly: Dopamine D2 receptor (DRD2) small molecule agonists, cell-based qHTS assay (AID 1963594). Also: nearly all actives have a fitted effect of over 35% in size. The method, boiled down:
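HEK293 cells stably expressing human DRD2, pre-treated with PDE inhibitor Ro20-1724 (0.1 mM final) and compound 10 min at room temperature, then stimulated with NKH477 (200nM […]) for 30 min. cAMP read by HTRF (665/620 nm).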

Assay [18] has the same target. Briefly: Dopamine D2 receptor (DRD2) small molecule antagonists, cell-based qHTS assay (AID 1963595; active = well fitted inhibition curve with a large enough effect in the signal ratio in the repeat runs, with a control signal flat; the % refers to the signal ratio). The method, boiled down: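 HEK293 cells stably expressing DRD2 were preincubated with 0.1 mM Ro20-1724, then with compound for 10 min at room temperature. Cells were stimulated with 200 nM NKH477 plus 12 nM quinpirole for 30 min, and cAMP was read by HTRF.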
For assay [19], the target named is 5-hydroxytryptamine receptor 2A (Homo sapiens) (UniProt P28223). The assay is described as follows: 5-hydroxytryptamine receptor 2A (HTR2A) small molecule antagonists, cell-based qHTS assay (AID 1963586). Also: nearly all actives have a fitted effect of over 45% in size. Also: potency is read from the fitted curve at half-maximal effect. The method, boiled down:
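CHO cells stably expressing human HTR2A were plated for 18 h at 37 C, then loaded with calcium dye for 1 h. Compounds were preincubated 5 min at room temperature before DOI (4 nM solution) was added. Kinetic fluorescence was read for 3 min.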

The nature of assay [20]: p53 small molecule agonists, cell-based qHTS assay: qHTS cell viability counter screen (AID 1963581). Also: nearly all actives have a fitted effect of over 45% in size. A digest of the protocol:
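Viability was counter-screened in parallel with the p53 agonist reporter by measuring intracellular ATP luminescence in the same HCT-116 p53RE-bla wells after 16 h compound treatment at 37 C.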

SMILES strings stand for the structures. Where “and” joins values, the source holds several entries; their conditions need not be identical. Equal entries are not always repeated. Results filed as inconclusive are left out. Some structures have more than one record in an assay (separate samples or runs), and their calls can disagree. Calls of active or inactive are those of the source. Unless noted, calls follow the shape of the full dose curve.

Chain of D(2) dopamine receptor (Homo sapiens) (P14416 whole entry, looked up): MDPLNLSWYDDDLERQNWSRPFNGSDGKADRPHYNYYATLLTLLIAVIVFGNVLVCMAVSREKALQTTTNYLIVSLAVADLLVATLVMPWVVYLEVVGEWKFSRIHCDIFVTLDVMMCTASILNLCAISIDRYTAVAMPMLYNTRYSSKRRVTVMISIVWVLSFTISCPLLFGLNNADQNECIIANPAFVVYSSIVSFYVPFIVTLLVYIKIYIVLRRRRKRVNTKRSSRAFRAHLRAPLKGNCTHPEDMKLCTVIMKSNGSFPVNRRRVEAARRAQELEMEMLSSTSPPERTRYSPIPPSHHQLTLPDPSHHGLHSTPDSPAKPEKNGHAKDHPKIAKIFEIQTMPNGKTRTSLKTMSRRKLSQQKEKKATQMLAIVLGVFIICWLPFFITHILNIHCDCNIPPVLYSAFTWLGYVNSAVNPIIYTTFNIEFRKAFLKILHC
Chain of 5-hydroxytryptamine receptor 2A (Homo sapiens) (P28223 whole entry, looked up): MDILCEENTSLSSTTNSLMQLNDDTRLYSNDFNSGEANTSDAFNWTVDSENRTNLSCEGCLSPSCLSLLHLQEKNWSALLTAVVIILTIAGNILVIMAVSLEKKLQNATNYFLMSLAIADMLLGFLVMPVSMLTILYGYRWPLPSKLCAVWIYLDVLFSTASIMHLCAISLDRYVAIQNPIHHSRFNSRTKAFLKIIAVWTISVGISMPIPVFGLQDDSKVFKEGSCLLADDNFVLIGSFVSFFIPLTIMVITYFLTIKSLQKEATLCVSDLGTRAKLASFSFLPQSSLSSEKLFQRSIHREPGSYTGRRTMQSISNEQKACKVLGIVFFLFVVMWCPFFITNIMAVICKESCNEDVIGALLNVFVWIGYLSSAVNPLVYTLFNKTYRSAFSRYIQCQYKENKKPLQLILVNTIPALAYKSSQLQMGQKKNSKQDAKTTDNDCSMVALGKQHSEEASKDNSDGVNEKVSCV
Chain of KiSS-1 receptor (Homo sapiens) (Q969F8 whole entry, looked up): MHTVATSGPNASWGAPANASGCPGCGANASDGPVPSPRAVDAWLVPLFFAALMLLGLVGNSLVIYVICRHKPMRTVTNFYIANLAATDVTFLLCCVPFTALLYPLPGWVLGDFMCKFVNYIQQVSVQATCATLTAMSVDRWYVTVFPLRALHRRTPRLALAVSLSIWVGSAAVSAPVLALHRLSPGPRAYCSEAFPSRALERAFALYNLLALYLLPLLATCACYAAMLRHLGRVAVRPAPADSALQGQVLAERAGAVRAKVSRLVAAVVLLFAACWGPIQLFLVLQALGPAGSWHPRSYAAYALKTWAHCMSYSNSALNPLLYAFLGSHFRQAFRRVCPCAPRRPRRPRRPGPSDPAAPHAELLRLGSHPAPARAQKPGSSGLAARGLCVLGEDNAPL
Chain of Beta-2 adrenergic receptor (Homo sapiens) (P07550 whole entry, looked up): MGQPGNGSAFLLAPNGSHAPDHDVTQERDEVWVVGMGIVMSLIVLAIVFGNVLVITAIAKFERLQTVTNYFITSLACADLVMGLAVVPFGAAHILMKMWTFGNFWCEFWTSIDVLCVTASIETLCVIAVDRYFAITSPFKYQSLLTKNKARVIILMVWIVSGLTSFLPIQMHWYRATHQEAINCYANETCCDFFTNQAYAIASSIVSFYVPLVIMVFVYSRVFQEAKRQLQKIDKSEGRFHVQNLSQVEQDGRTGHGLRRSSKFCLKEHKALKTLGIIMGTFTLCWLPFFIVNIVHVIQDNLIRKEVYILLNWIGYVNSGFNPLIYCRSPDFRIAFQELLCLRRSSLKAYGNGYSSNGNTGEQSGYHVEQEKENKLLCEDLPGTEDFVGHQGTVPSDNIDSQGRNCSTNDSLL
Chain of Gonadotropin-releasing hormone receptor (Homo sapiens) (P30968 whole entry, looked up): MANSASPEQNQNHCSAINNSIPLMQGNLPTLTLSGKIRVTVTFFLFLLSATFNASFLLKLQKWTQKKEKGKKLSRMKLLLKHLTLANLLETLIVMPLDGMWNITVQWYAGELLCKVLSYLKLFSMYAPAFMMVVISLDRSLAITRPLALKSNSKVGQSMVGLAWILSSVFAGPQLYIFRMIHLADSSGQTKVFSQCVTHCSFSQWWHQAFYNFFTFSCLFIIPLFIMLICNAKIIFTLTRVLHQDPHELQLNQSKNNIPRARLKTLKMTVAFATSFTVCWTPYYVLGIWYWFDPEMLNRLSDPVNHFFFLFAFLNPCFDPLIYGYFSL
Chain of Muscarinic acetylcholine receptor M1 (Homo sapiens) (P11229 whole entry, looked up): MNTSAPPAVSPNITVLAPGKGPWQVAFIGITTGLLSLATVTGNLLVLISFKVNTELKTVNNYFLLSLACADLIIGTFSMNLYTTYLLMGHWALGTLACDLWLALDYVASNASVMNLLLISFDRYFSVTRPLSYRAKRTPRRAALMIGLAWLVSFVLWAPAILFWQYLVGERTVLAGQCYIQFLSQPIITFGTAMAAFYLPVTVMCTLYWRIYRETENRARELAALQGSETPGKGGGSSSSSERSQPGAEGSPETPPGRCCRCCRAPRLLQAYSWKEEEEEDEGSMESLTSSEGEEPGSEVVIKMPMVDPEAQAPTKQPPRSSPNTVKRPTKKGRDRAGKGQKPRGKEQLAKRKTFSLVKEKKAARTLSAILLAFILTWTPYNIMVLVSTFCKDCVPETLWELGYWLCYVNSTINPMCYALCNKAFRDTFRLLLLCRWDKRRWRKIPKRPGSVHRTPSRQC

In the case of `c1ccc(N=NNc2ccccc2)cc1`, the Potency result in assay [1], in assay [3], in assay [4], in assay [5], in [6] and in [7] was “inactive” throughout. The Potency entry in assay [8], in [9], in [10], in assay [11], in assay [12] and in assay [13] was “inactive” throughout. Also, the Potency entry in [14], in [15], in [16], in assay [17] and in assay [18] was “inactive” throughout. Besides, the Potency in assay [2] was 28.3 µM (active) and 61.1 µM (active).

`CCCCNC(=O)n1c(NC(=O)OC)nc2ccccc21`: the Potency entry in assay [1], in assay [3], in [4], in assay [5], in [6] and in assay [7] was “inactive” throughout. For the same molecule, the Potency entry in assay [8], in [9], in assay [19], in [11], in [12] and in assay [13] was “inactive” each time. The Potency entry in [14], in assay [15], in assay [16] and in assay [17] was “inactive” throughout. Further, the Potency in [2] was 54.2 µM (active); in [10], 10.2 µM (active).

For `CCC(C)(C)c1ccc(O)cc1`, the Potency in assay [1] is 61.8 µM (active) and inactive; in [19], 37.9 µM (active) and inactive; in [11], 55.5 µM (active) and inactive. For the same molecule, the Potency result in assay [2], in assay [3], in assay [4], in assay [5], in assay [6] and in assay [7] was “inactive” throughout. Besides, the Potency entry in assay [8], in [9], in assay [20], in [13], in [16] and in assay [17] was “inactive” throughout. The Potency result in assay [18] is “inactive”.

Take `Cc1ccc(N)c(N)c1`: the Potency entry in assay [1], in assay [3], in [4], in [5], in [6] and in assay [7] was “inactive” throughout. Further, the Potency result in assay [8], in [9], in [10], in [19], in assay [11] and in assay [12] was “inactive” each time. Moreover, the Potency result in assay [13], in assay [14], in assay [15], in [16], in assay [17] and in assay [18] was “inactive” in each case. Besides, the Potency in assay [2] is 4.87 µM (active) and 68.6 µM (active).

Take `Cc1cccc(N)c1`: the Potency entry in [1], in [2], in assay [3], in assay [4], in assay [5] and in assay [6] was “inactive” throughout. Moreover, the Potency entry in [7], in [8], in [9], in [20], in [11] and in [12] was “inactive” throughout. Besides, the Potency entry in [13], in assay [14], in assay [15], in assay [16], in assay [17] and in assay [18] was “inactive” each time.

For `OC(O)C(Cl)(Cl)Cl`, the Potency result in [1], in assay [2], in assay [3], in [4], in assay [5] and in [6] was “inactive” each time. For the same molecule, the Potency entry in [7], in [8], in assay [9], in assay [10], in assay [19] and in [11] was “inactive” each time. Also, the Potency result in assay [12], in assay [14], in assay [16], in assay [17] and in assay [18] was “inactive” in each case.

As to `CC(=O)CC(c1ccc(Cl)cc1)c1c(O)c2ccccc2oc1=O` (centres undefined), the Potency entry in [1], in assay [2], in assay [3], in [4], in assay [5] and in [6] was “inactive” throughout. For the same molecule, the Potency result in [7], in assay [8], in [9], in assay [20], in assay [19] and in assay [11] was “inactive” each time. Further, the Potency entry in assay [12], in assay [14], in [15], in assay [16], in [17] and in assay [18] was “inactive” in each case.
